Inconclusive results are not listed. Unmarked numbers belong to inactive results. Calls of active or inactive are those of the source. Calls follow the shape of the dose curve; as a rule, active = well fitted inhibition curve with a large enough effect; inconclusive = small, poorly fitted or top-dose-only effect; inactive = no such curve, though single readings can be large or run the other way.
Experiment: qHTS for Inhibitors of the Aldehyde Dehydrogenase Family (ALDH1A2, ALDH1A3, ALDH2, ALDH3A1) (AID 2061307); also: nearly all actives have a fitted effect of over 50% in size; as to Potency: test system not described further here
Settings: ALDH inhibition qHTS; series mostly up to 50.3 µM; activity change, negative = inhibition: at the top concentration
In the case of `CSc1ccc(-c2csc(N3CCC(C(N)=O)CC3)n2)cc1`, the Potency is reported as 4 µM (active). With `O=C(c1ccc2ccccc2c1)c1no[n+]([O-])c1C(=O)c1ccc2ccccc2c1` the Potency was 5.04 µM (active). In the case of `CN1c2cc(C(=O)Nc3ccc(N4CCOCC4)cc3)ccc2C(=O)N2CCCCC21` (stereo unspecified), the “activity change, negative = inhibition” value is reported as 1.23% [at 34.4 µM]. With `N#Cc1nc(-c2ccc(F)cc2)oc1N1CCN(C(=O)c2ccccc2F)CC1` the “activity change, negative = inhibition” value was -11.8%. For `O=C(CNc1cccc(S(=O)(=O)N2CCOCC2)c1)Nc1ccc(OC(F)(F)F)cc1`, the Potency was 1.27 µM (active). With `C=CCn1c(Sc2ncc(C#N)cc2Cl)nnc1-c1ccccc1F` the “activity change, negative = inhibition” value was -64.2% [at 34.4 µM]. In the case of `NS(=O)(=O)c1ccc(Nc2cn[nH]c2-c2cccc(-c3ccccc3)c2)cc1`, the “activity change, negative = inhibition” value is reported as -25.1%. For `Cc1c(P(=S)(c2ccccc2)c2ccccc2)[n+]2ccccc2n1C/C=C/c1ccc2ccccc2c1`, the Potency was 3.55 µM (active). In the case of `CCOC(=O)c1c(C)n(-c2ccc(OC)cc2)c2ccc(O)cc12`, the “activity change, negative = inhibition” value is reported as 15.1% [at 34.4 µM]. With `COc1ccc(-n2cc(-c3ccc4c(c3)OCO4)n(CC(=O)Nc3cccc(C)c3)c2=O)cc1` the “activity change, negative = inhibition” value was -5.8% [at 34.4 µM]. With `C#CCOC(=O)NCCCC[C@H](N)C(=O)O` the “activity change, negative = inhibition” value was -13%. In the case of `CCN1C(=O)c2ccccc2S(=O)c2ccc(C(=O)NCc3cccc(C(F)(F)F)c3)cc21` (stereo unspecified), the “activity change, negative = inhibition” value is reported as -8.59%. With `CC(=O)c1cccc(Nc2cc(C)nc3nc(-c4ccccc4C)nn23)c1` the “activity change, negative = inhibition” value was -43.1% [at 34.4 µM]. With `Cn1nc(-c2ccccc2)cc1C(=O)N[C@H](Cc1ccc2ccccc2c1)C(=O)O` the “activity change, negative = inhibition” value was -16%. For `COc1cccc(CNc2ccc(S(=O)(=O)Nc3nc4ccccc4[nH]3)cc2)c1O`, the “activity change, negative = inhibition” value was -9.18%. With `COc1cc2nc(N3CCN(C)CC3)nc(N)c2cc1OC` the “activity change, negative = inhibition” value was 0.956%.
% is scaled to controls: 0 for no effect and ±100 for the full control effect; potency is read from the fitted curve at half-maximal effect.
